Among the data in PMC12820563, “FoxP3 forms a head-to-head dimer in vivo and stabilizes its multimerization on adjacent microsatellites” are binding signal values, retold here.

In all, about 16,000 sequences were measured (“rpm ratio (pull-down/input)”: median about 0.5, highest 2% from about 5.5 on). Many of the other results were omitted from the sample, so the highest values are more common in it than they were.

The target of the experiment is T1, MBP-FoxP3dN (Mus musculus, UniProt Q99JB6 188-423).
T1 sequence: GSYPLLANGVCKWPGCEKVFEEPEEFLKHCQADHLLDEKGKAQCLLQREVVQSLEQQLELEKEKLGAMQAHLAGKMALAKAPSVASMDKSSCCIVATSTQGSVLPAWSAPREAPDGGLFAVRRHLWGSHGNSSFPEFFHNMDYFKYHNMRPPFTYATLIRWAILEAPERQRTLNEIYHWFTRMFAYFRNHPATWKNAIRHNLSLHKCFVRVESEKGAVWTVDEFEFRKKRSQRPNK
Nature of the experiment: PD-seq (MBP pull-down with sequencing); 20 mM Tris-HCl pH 7.5, 100 mM NaCl, 1.5 mM MgCl2, 0.4 uM protein, 0.1 uM dsDNA library, 30 min, room temperature, amylose pull-down; high values mean tight binding. The settings on record: protein: recombinant; tags: His6-MBP; chain copies: 2; dsDNA, one strand shown. An outline of the steps:
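In Tris pH 7.5 buffer with NaCl and MgCl2, 0.4 µM His6-MBP-tagged mouse FoxP3 or FoxP1 fragment lacking the N-terminus, from E. coli, met 0.1 µM Klenow-filled double-stranded degenerate DNA library for 30 min at room temperature. Three washes on amylose resin followed capture of the complexes, then proteinase K release of DNA, PCR barcoding and Illumina sequencing. Binding is taken as pooled-replicate reads-per-million enrichment of pull-down relative to input.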
With “GATGATTGTTCTCCCAGCTGATGAATTTCTGTGATCGAGTAAACAAATTTTCCTAATCTTTCTGTTCAAGCGCCATCTAC”, the binding signal was 0.408 RPM ratio (pull-down/input).

On to “GATGATTGTTCTCCCAGCTGATGAATTGTATTTATCGAGTAAACAAATTTTCCTAATCTTTCTGTTCAAGCGCCATCTAC”, for which the binding signal is 6.83 RPM ratio (pull-down/input).

For the sequence “GATGATTGTTCTCCCAGCTGATGAATTTTGTTCGTCGAGTAAACAAATTTTCCTAATCTTTCTGTTCAAGCGCCATCTAC”, the binding signal is 1.45 RPM ratio (pull-down/input).

On to “GATGATTGTTCTCCCAGCTGATGAATTTATTGGTTCGAGTAAACAAATTTTCCTAATCTTTCTGTTCAAGCGCCATCTAC”, for which the binding signal was 5.89 RPM ratio (pull-down/input).

“GATGATTGTTCTCCCAGCTGATGAATTTCGTCCCTCGAGTAAACAAATTTTCCTAATCTTTCTGTTCAAGCGCCATCTAC”: the binding signal was 0.799 RPM ratio (pull-down/input).

Regarding “GATGATTGTTCTCCCAGCTGATGAATTTTCCGCATCGAGTAAACAAATTTTCCTAATCTTTCTGTTCAAGCGCCATCTAC”, the binding signal was 1.07 RPM ratio (pull-down/input).

As to “GATGATTGTTCTCCCAGCTGATGAATTAGGATGGTCGAGTAAACAAATTTTCCTAATCTTTCTGTTCAAGCGCCATCTAC”, the binding signal is 0.492 RPM ratio (pull-down/input).

Turning to “GATGATTGTTCTCCCAGCTGATGAATTTCAACGGTCGAGTAAACAAATTTTCCTAATCTTTCTGTTCAAGCGCCATCTAC”, the binding signal was 0.241 RPM ratio (pull-down/input).

As for “GATGATTGTTCTCCCAGCTGATGAATTGTTTTCTTCGAGTAAACAAATTTTCCTAATCTTTCTGTTCAAGCGCCATCTAC”, the binding signal was 4.15 RPM ratio (pull-down/input).

As to “GATGATTGTTCTCCCAGCTGATGAATTCTTAATCTCGAGTAAACAAATTTTCCTAATCTTTCTGTTCAAGCGCCATCTAC”, the binding signal was 0.28 RPM ratio (pull-down/input).

As to “GATGATTGTTCTCCCAGCTGATGAATTGTGTGTTTCGAGTAAACAAATTTTCCTAATCTTTCTGTTCAAGCGCCATCTAC”, the binding signal was 4.97 RPM ratio (pull-down/input).

For the sequence “GATGATTGTTCTCCCAGCTGATGAATTTGTTGCTTCGAGTAAACAAATTTTCCTAATCTTTCTGTTCAAGCGCCATCTAC”, the binding signal was 6.86 RPM ratio (pull-down/input).

For “GATGATTGTTCTCCCAGCTGATGAATTCCGTCAATCGAGTAAACAAATTTTCCTAATCTTTCTGTTCAAGCGCCATCTAC”, the binding signal is 0.393 RPM ratio (pull-down/input).

In the case of “GATGATTGTTCTCCCAGCTGATGAATTGTTATATTCGAGTAAACAAATTTTCCTAATCTTTCTGTTCAAGCGCCATCTAC”, the binding signal was 1.27 RPM ratio (pull-down/input).

Take “GATGATTGTTCTCCCAGCTGATGAATTCGTATATTCGAGTAAACAAATTTTCCTAATCTTTCTGTTCAAGCGCCATCTAC”: the binding signal was 2.61 RPM ratio (pull-down/input).

As for “GATGATTGTTCTCCCAGCTGATGAATTCTGTTTTTCGAGTAAACAAATTTTCCTAATCTTTCTGTTCAAGCGCCATCTAC”, the binding signal is 5.51 RPM ratio (pull-down/input).

In the case of “GATGATTGTTCTCCCAGCTGATGAATTGCAATCATCGAGTAAACAAATTTTCCTAATCTTTCTGTTCAAGCGCCATCTAC”, the binding signal was 2.79 RPM ratio (pull-down/input).

As for “GATGATTGTTCTCCCAGCTGATGAATTCTGTTTGTCGAGTAAACAAATTTTCCTAATCTTTCTGTTCAAGCGCCATCTAC”, the binding signal was 6.99 RPM ratio (pull-down/input).

On to “GATGATTGTTCTCCCAGCTGATGAATTCCGATCATCGAGTAAACAAATTTTCCTAATCTTTCTGTTCAAGCGCCATCTAC”, for which the binding signal was 0.404 RPM ratio (pull-down/input).

For the sequence “GATGATTGTTCTCCCAGCTGATGAATTTGAGTTTTCGAGTAAACAAATTTTCCTAATCTTTCTGTTCAAGCGCCATCTAC”, the binding signal was 0.885 RPM ratio (pull-down/input).

In the case of “GATGATTGTTCTCCCAGCTGATGAATTGAATAGATCGAGTAAACAAATTTTCCTAATCTTTCTGTTCAAGCGCCATCTAC”, the binding signal is 0.257 RPM ratio (pull-down/input).

Consider “GATGATTGTTCTCCCAGCTGATGAATTATGCATGTCGAGTAAACAAATTTTCCTAATCTTTCTGTTCAAGCGCCATCTAC”, for which the binding signal was 6.46 RPM ratio (pull-down/input).

For the sequence “GATGATTGTTCTCCCAGCTGATGAATTGCATCGGTCGAGTAAACAAATTTTCCTAATCTTTCTGTTCAAGCGCCATCTAC”, the binding signal was 1.43 RPM ratio (pull-down/input).

With “GATGATTGTTCTCCCAGCTGATGAATTTCACGGCTCGAGTAAACAAATTTTCCTAATCTTTCTGTTCAAGCGCCATCTAC”, the binding signal is 0.24 RPM ratio (pull-down/input).

Consider “GATGATTGTTCTCCCAGCTGATGAATTTGGTGTATCGAGTAAACAAATTTTCCTAATCTTTCTGTTCAAGCGCCATCTAC”, for which the binding signal was 3.25 RPM ratio (pull-down/input).

With “GATGATTGTTCTCCCAGCTGATGAATTTTTTGTTTCGAGTAAACAAATTTTCCTAATCTTTCTGTTCAAGCGCCATCTAC”, the binding signal was 0.423 RPM ratio (pull-down/input).

For the sequence “GATGATTGTTCTCCCAGCTGATGAATTTTGCCACTCGAGTAAACAAATTTTCCTAATCTTTCTGTTCAAGCGCCATCTAC”, the binding signal is 5.96 RPM ratio (pull-down/input).

As for “GATGATTGTTCTCCCAGCTGATGAATTAACGGGTTCGAGTAAACAAATTTTCCTAATCTTTCTGTTCAAGCGCCATCTAC”, the binding signal is 0.329 RPM ratio (pull-down/input).

In the case of “GATGATTGTTCTCCCAGCTGATGAATTGAATTACTCGAGTAAACAAATTTTCCTAATCTTTCTGTTCAAGCGCCATCTAC”, the binding signal was 1.28 RPM ratio (pull-down/input).

For the sequence “GATGATTGTTCTCCCAGCTGATGAATTTAAGGTGTCGAGTAAACAAATTTTCCTAATCTTTCTGTTCAAGCGCCATCTAC”, the binding signal is 0.772 RPM ratio (pull-down/input).

“GATGATTGTTCTCCCAGCTGATGAATTACGCGCCTCGAGTAAACAAATTTTCCTAATCTTTCTGTTCAAGCGCCATCTAC”: the binding signal is 1.67 RPM ratio (pull-down/input).

In the case of “GATGATTGTTCTCCCAGCTGATGAATTTATGATGTCGAGTAAACAAATTTTCCTAATCTTTCTGTTCAAGCGCCATCTAC”, the binding signal is 3.91 RPM ratio (pull-down/input).
